PubChem BioAssay
Values joined by “and” are separate entries in the source; they are usually repeats but may differ in a detail not shown here. Equal entries are not always repeated. Active and inactive are the calls of the source.

Assays:
[1] = optical density shifts of acrAB sulA E. coli – strain DRC41, OD650, 48 h, E. coli filamentation inducer project, primary screen (AID 1152); details: higher = more signal, called active from +8 up or from −8 down;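 further: E. coli MC1000 strain DRC41 lacking acrAB efflux pump and sulA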
[2] = probe aLefty1 binding on compound microarray – biochemical, small-molecule microarray, 635/667 nm fluorescence, primary screen (AID 1153); details: higher = more signal;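 further: score merges spot fluorescence with signal-to-noise ratio from the scanned slide images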
[3] = plasmodial surface anion channel blockers, osmotic lysis – cell-based, P. falciparum Indochina, OD700, 1 h, primary screen (AID 1154); details: P. falciparum Indochina infected RBC osmotic lysis, higher = more signal, called active from +8 up or from −8 down
[4] = plasmodial surface anion channel blockers, osmotic lysis – cell-based, P. falciparum Indochina, OD700, 2 h, primary screen (AID 1155);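 further: lysis reports solute entry through the parasite surface anion channel PSAC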; details: P. falciparum Indochina infected erythrocytes, higher = more signal, called active from +8 up or from −8 down
[5] = changes in parasitized red cell lysis, either direction – P. falciparum Indochina, OD700, 3 h, PSAC antagonist project, primary screen (AID 1156); details: P. falciparum-infected erythrocytes, osmotic lysis, higher = more signal, called active from +8 up or from −8 down
[6] = plasmodial surface anion channel blockers, osmotic lysis – cell-based, P. falciparum Indochina, OD700, 18 h, primary screen (AID 1157); details: P. falciparum Indochina infected erythrocytes, osmotic lysis OD700, 18 h; higher = more signal, called active from +8 up or from −8 down
[7] = S6 kinase pathway phospho-S6 level changes – cell-based, A549, cytoblot, luminescence, serum-stimulated, primary screen (AID 1158); details: 5 h, higher = more signal;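 further: serum-stimulated A549 lung adenocarcinoma cells; signal is phosphorylated S6 detected by cytoblot immunostaining with HRP secondary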
[8] = molecular target: NADPH oxidase 2 (Homo sapiens) (UniProt P04839); test: compounds shifting NOX2 Amplex Red fluorescence – cell-based, HEK293-NOX2, PMA-stimulated, NOX inhibitor project, primary screen (AID 1159); details: 45 min, higher = more signal, called active from +8 up or from −8 down; further: test concentration not given here
[9] = molecular target: NADPH oxidase 4 (Homo sapiens) (UniProt Q9NPH5); test: compounds shifting NOX4 Amplex Red fluorescence – cell-based, HEK293-NOX4, tetracycline-induced, NOX inhibitor project, primary screen (AID 1160); details: HEK293-NOX4, Amplex Red H2O2 fluorescence, 45 min; higher = more signal, called active from +8 up or from −8 down
[10] = molecular target: NADPH oxidase 5 (Homo sapiens) (UniProt Q96PH1); test: compounds shifting NOX5 Amplex Red fluorescence – cell-based, HEK293-NOX5, NOX inhibitor project, primary screen (AID 1161); details: HEK293-NOX5, ionomycin, 45 min, higher = more signal
[11] = compound effects on lung adenocarcinoma cell viability – A549, calcein-AM fluorescence, 48 h, basal, profiling panel (AID 1162); details: higher = more signal; further: test concentration not given here
[12] = compound effects on differentiated 3T3-L1 adipocyte viability – cell-based, 3T3-L1 adipocytes, calcein-AM fluorescence, 48 h, basal, profiling panel (AID 1163); details: 3T3-L1 adipocytes viability, higher = more signal; further: test concentration not given here
[13] = compound effects on hepatocellular carcinoma cell viability – HepG2, calcein-AM fluorescence, 48 h, basal, profiling panel (AID 1164); details: higher = more signal; further: test concentration not given here
[14] = compound effects on multiple myeloma cell viability – MM1S, calcein-AM fluorescence, 48 h, basal, profiling panel (AID 1165); details: higher = more signal;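 further: viability of MM1S multiple myeloma cells under basal unstimulated conditions; test concentration not given here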
[15] = calcein-AM signal in unstimulated myeloma cells – cell-based, calcein-AM fluorescence, 48 h, PK04 Diversity Set, profiling panel (AID 1166); details: RPMI8226 myeloma viability, higher = more signal;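 further: cells grown under basal conditions without added stimulus; test concentration not given here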
[16] = JC-1 mitochondrial signal, unstimulated HepG2 cells – cell-based, JC-1 fluorescence, 24 h, 100 nL compound, profiling panel (AID 1167); details: HepG2 mitochondrial potential, higher = more signal; further: test concentration not given here
[17] = JC-1 mitochondrial signal, unstimulated adipocytes – cell-based, JC-1 fluorescence, 3T3-L1 adipocytes, 24 h, 100 nL compound, profiling panel (AID 1168); details: JC-1 mitochondrial fluorescence, higher = more signal, called active from +8 up or from −8 down; further: test concentration not given here
[18] = JC-1 mitochondrial signal, unstimulated myeloma cells – cell-based, JC-1 fluorescence, RPMI8226, 24 h, 100 nL compound, profiling panel (AID 1169); details: JC-1 mitochondrial potential fluorescence, higher = more signal; further: test concentration not given here
[19] = JC-1 mitochondrial signal, unstimulated MM1S myeloma – cell-based, JC-1 fluorescence, 24 h, 100 nL compound, profiling panel (AID 1170); details: MM1S mitochondrial potential, higher = more signal; further: test concentration not given here
[20] = resazurin metabolic signal in A549 cells – cell-based, resazurin fluorescence, 24 h, PK04 Diversity Set, profiling panel (AID 1171); details: A549 viability, higher = more signal, called active from +8 up or from −8 down; further: test concentration not given here

Chain of NADPH oxidase 5 (Homo sapiens) (Q96PH1 whole entry, looked up): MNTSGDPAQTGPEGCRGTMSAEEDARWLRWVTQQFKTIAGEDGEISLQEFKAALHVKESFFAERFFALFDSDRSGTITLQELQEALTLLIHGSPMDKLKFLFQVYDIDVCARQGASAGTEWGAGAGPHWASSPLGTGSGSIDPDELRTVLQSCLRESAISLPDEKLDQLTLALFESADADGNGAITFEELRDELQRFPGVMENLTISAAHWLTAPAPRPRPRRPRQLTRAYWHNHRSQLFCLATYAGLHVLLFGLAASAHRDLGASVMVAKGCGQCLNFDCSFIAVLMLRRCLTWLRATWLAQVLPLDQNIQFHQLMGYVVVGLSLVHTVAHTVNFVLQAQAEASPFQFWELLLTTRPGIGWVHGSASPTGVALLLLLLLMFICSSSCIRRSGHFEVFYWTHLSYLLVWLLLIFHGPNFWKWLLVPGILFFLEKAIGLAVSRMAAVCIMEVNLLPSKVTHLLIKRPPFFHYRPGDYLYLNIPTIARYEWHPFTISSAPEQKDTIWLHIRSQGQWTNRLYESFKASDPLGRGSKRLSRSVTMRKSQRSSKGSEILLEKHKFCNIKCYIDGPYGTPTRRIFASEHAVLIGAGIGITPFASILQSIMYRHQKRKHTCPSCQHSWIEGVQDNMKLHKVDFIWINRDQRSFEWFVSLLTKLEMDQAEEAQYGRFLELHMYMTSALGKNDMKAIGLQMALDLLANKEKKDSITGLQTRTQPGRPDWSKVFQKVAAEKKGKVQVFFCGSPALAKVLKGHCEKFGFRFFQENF
Chain of NADPH oxidase 2 (Homo sapiens) (P04839 whole entry, looked up): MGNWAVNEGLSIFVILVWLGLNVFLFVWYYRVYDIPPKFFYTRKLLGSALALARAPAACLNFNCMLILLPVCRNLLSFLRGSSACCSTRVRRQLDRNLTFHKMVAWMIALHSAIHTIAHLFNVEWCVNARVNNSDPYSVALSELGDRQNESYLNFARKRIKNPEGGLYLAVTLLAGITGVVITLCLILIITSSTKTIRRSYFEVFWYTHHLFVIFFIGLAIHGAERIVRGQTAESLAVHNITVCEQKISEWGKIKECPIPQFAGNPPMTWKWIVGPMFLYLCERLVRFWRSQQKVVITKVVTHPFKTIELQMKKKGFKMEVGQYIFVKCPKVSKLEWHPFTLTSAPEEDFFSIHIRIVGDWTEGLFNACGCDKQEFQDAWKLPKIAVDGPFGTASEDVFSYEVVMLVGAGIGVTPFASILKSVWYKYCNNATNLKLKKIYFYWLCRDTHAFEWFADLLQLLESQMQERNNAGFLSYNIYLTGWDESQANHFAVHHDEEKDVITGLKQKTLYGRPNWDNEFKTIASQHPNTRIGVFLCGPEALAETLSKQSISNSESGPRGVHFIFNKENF
Chain of NADPH oxidase 4 (Homo sapiens) (Q9NPH5 whole entry, looked up): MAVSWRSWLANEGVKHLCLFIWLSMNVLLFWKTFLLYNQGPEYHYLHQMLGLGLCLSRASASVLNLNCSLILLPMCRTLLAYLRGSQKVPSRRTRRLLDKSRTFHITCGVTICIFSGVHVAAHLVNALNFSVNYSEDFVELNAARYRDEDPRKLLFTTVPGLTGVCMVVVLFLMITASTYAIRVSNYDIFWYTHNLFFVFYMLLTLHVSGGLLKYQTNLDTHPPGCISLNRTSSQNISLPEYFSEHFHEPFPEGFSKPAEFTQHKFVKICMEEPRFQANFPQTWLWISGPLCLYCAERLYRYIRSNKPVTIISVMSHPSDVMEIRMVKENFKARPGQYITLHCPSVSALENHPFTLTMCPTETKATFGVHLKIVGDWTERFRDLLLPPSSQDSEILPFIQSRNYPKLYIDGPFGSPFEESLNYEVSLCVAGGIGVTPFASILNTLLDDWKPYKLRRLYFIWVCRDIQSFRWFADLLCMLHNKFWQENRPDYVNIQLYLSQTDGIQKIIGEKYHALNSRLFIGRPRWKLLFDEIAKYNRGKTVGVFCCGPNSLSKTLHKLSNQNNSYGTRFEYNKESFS

Structure (SMILES) | z-score [1] | composite z-score [2] | z-score [3] | z-score [4] | z-score [5] | z-score [6] | z-score [7] | z-score [8] | z-score [9] | z-score [10] | z-score [11] | z-score [12] | z-score [13] | z-score [14] | z-score [15] | z-score [16] | z-score [17] | z-score [18] | z-score [19] | z-score [20]
C=CCN(C(=O)C1N(C(C)(C)CO)C(=O)C2C(C(=O)O)C3C=CC21O3)c1ccc(OC)cc1 (stereo not given) | 2.14 (inactive) and 0.776 (inactive) | -0.0544 and -0.333 | 2.3 (inactive) and -0.0606 (inactive) | -0.613 (inactive) and -0.0765 (inactive) | -1.82 (inactive) and 0.228 (inactive) | -0.646 (inactive) and -0.183 (inactive) | 0.228 and -0.0837 | 0.833 (inactive) and -0.0915 (inactive) | -2.16 (inactive) and -2.56 (inactive) | 0.782 and -1.03 | 0.396 and 0.242 | 0.682 and -0.0179 | -0.394 and -0.112 | 0.925 and 0.494 | 0.463 and 0.475 | 0.414 and 0.332 | 0.688 (inactive) and 0.702 (inactive) | 0.9 and -0.286 | 0.646 and 0.841 | 0.377 (inactive) and 0.109 (inactive)
COC(=O)[C@@]1(Cc2ccccc2)[C@H]2c3cc(C(=O)N(C)C)n(C[C@H](O)CO)c3C[C@H]2CN1C(=O)c1ccccc1 | -0.741 (inactive) and -1.44 (inactive) | 0.0903 and 0.415 | 0.67 (inactive) and 0.448 (inactive) | 0.324 (inactive) and 0.32 (inactive) | 1.28 (inactive) and 0.776 (inactive) | 0.789 (inactive) and 0.446 (inactive) | -0.0187 and -0.333 | -0.0779 (inactive) and 0.104 (inactive) | -3.17 (inactive) and -0.539 (inactive) | -4.08 and -0.292 | -0.876 and -0.976 | 0.318 and -0.385 | -0.76 and -1.07 | 0.112 and 0.416 | -1.95 and 0.383 | -1.04 and -0.162 | -0.0997 (inactive) and -0.187 (inactive) | -0.194 and -0.294 | -0.609 and -0.129 | -1.3 (inactive) and -0.848 (inactive)
COC(=O)C1=C(C)N(Cc2ccccc2)C2=C(C(C)=O)C[C@@](O)(C(=O)OC)C(=O)N2[C@@H]1c1ccccc1 | 0.125 (inactive) and -0.635 (inactive) | -0.147 and 0.0732 | 0.0793 (inactive) and -0.0501 (inactive) | -1.13 (inactive) and -0.742 (inactive) | 0.0531 (inactive) and -0.0986 (inactive) | -1.62 (inactive) and -0.838 (inactive) | 0.268 and 2.46 | 0.627 (inactive) and 0.462 (inactive) | 0.993 (inactive) and 0.524 (inactive) | 1 and 1.04 | -0.112 and 0.965 | 0.501 and 0.0527 | -0.491 and 0.55 | 1.11 and 0.699 | -0.0117 and 1 | 0.931 and 0.372 | 0.227 (inactive) and -0.00623 (inactive) | 0.689 and -0.71 | -0.16 and -0.174 | 1.25 (inactive) and 1.03 (inactive)
C=CCN(Cc1ccccc1)C(=O)C1N(c2ccc(CCO)cc2)C(=O)C2C(C(=O)O)C3C=CC21O3 (stereo not given) | 0.458 (inactive) and 1.31 (inactive) | -0.289 and -0.27 | 1.25 (inactive) and 1.16 (inactive) | 0.401 (inactive) and 0.572 (inactive) | 0.0406 (inactive) and -0.339 (inactive) | -0.157 (inactive) and 0.382 (inactive) | -0.0071 and 0.775 | 0.819 (inactive) and 0.498 (inactive) | -1.13 (inactive) and -0.149 (inactive) | 0.865 and 0.168 | 0.14 and -0.777 | 0.103 and 0.408 | -0.0042 and -0.474 | 0.298 and 1.04 | -0.6 and -0.438 | 0.0701 and -0.213 | 0.543 (inactive) and 0.024 (inactive) | -0.79 and 0.726 | 1.09 and 0.0787 | -1.06 (inactive) and -0.459 (inactive)
COC(=O)C1=C(C)N(Cc2ccccc2)C2=C3C(=O)CCC[C@@H]3[C@@](O)(C(=O)OC)C(=O)N2[C@@H]1c1ccccc1 | 0.941 (inactive) and 1.15 (inactive) | -0.0275 and 0.106 | -0.0542 (inactive) and 0.644 (inactive) | 0.23 (inactive) and -0.736 (inactive) | -0.689 (inactive) and 0.924 (inactive) | 0.249 (inactive) and -0.767 (inactive) | -0.0885 and 0.778 | 1.08 (inactive) and -0.368 (inactive) | -0.0562 (inactive) and 0.13 (inactive) | -0.0435 and -0.704 | 0.941 and 0.383 | 0.662 and -0.219 | 0.408 and -0.0984 | -2.99 | 0.28 and -2.5 | 1.07 and -0.0794 | -0.512 (inactive) and 0.739 (inactive) | 0.0423 and -0.467 | 1.36 and -0.505 | 0.477 (inactive) and 0.238 (inactive)
